Each structure is given as a SMILES string. Activity calls are given as the source filed them. How the source made its calls: active means hit-call score of the fitted dose curve at least 0.9, where 1 is the maximum; inactive means score below 0.9.

Read-out in the test: Tumor necrosis factor receptor superfamily member 6 (Homo sapiens) (UniProt P25445)
Nature of the test: LTEA_HepaRG_FAS: Life Technologies and Expression Analysis (LTEA) Assay for Fas cell surface death receptor (FAS) using HepaRG (AID 2283447). The settings on record: mRNA level, 48 h; actives raise or lower the signal. Here is the method:
LTEA_HepaRG is a cell based, multiplexed-readout assay that uses HepaRG, a human liver cell line, with measurements taken at 48 hours after chemical dosing on a 96-well plate.LTEA_HepaRG_FAS is one of 102 assay component(s) measured in the LTEA HepaRG cell culture assay. It is a marker of Cell proliferation, survival, death.Data from the assay component LTEA_HepaRG_FAS was analyzed into 1 endpoint. This assay endpoint, LTEA_HepaRG_FAS, was analyzed with bidirectional fitting relative to DMSO as the negative control and baseline of activity. Using a type of inducible reporter, measures of mRNA induction for gain or loss-of-signal activity can be used to understand regulation of transcription factor activity. To generalize the intended target to other relatable targets, this assay endpoint is annotated to the cytokine receptor intended target family, where the subfamily is TNF receptor.
A total of 1060 chemcials from the ToxCast library were tested in eight-point concentration-response experiments. Cell culture and cytotoxicity assays were conducted at Thermo Fisher Scientific's Custom Services facility (Madison, WI). A single lot of human HepaRG cells (Thermo Fisher Scientific, Frederick, MD) was used for the cell culture experiments. 96-well format collagen type I coated plates of human HepaRG cells were prepared using established methods. Briefly, cryopreserved HepaRG cells were thawed, plated at a density of approximately 100,000 cells/well in HepaRG Thaw, Plate, and General Purpose media (HPRG770, Thermo Fisher Scientific), and incubated for 48 hours. 0.5% DMSO was selected as vehicle control to balance the requisite need of DMSO in HepaRG cultures to maintain differentiation (for example, baseline metabolism, proportions of hepatocytes vs. cholangiocytes), while enabling further hepatic receptor pathway activation (for example, PXR and CAR) in response to chemical exposure. 48 hours after plating, the culture medium was replaced with HepaRG Serum-Free Incudtion Media. Cells were exposed to each test chemical in duplicate and maintained in CO2 incubators for another 48 hours. Chemical plates were thawed to room temperature and 200x concentrations of treatment groups were prepared. 8-point conentration-reponse curves were made with the highest exposure at 100 uM, followed by half-log dilutions, all in 0.5% DMSO. Each test plate contained variouse controls, induction positive controls (1mM phenobarbital), cytotoxicity positive controls ([…] aflatoxin B1), vehicle controls (0.5% DMSO), and total lysis controls (0.5% DMSO). Cell morphology images were taken using an Essen IncuCyte FLR automated microscope, with six 96-well plates imaged in about 24 minutes. Images were captured and exported and JPEG files. Spent culture media was transfered to black-well plates for the LDH assay, and remaining media was sorted at -80 C for later use. Cells were treated with RLT buffer and frozen until shipped for gene expression analysis. Total RNA was isolated from the cell suspension in 75 uL of Buffer RLT (Qiagen, Germantown, MD 20874) by Quintiles/Expression Analysis (Durham, NC) using a custom isolation procedure. Total RNA from each plate well was transferred to a preamplification plate. Fluidigm's 96.96 Dynamic ArrayTM (Fluidigm, Amsterdam, the Netherlands) technology was used for gene expression analyses by quantitative reverse transcription polymerase chain reaction (qRT-PCR, performed by Quintiles/Expression Analysis, Durham, NC)89. Standard TaqManTM Assays (Applied Biosystems/ThermoFisher Scientific, Foster City, CA) were used to assess the expression of 93 genes selected based on their selectivity and sensitivity to important hepatic receptors known to be modulated by environmental chemicals; importance in human hepatocyte functionality; and hepatotoxicity. […]
`CC(C)O.CC(C)O.OCCN(CCO)CCO.OCCN(CCO)CCO.[Ti]`: the outcome was inactive.
In the case of `O=C(N[C@H]1CN2CCC1CC2)c1ccc2c(c1)OCCO2` it was “inactive”; in that of `CC(C)(C)c1ccccc1O`, “inactive”; in that of `OCCN(CCO)CCO`, “inactive”.
Turning to `Oc1c(Cl)cc(Cl)cc1Cl`, the outcome was inactive.
Turning to `Clc1cccc(Cl)c1Cl`, the result was inactive.
Turning to `CCCCCCCCCCCCc1cccc(S(=O)(=O)O)c1`, the compound was classed as inactive.
In the case of `Oc1cc(Cl)c(Cl)cc1Cl` it was “inactive”.
Turning to `O=C(O)C1(c2ccc3c(c2)OC[C@H](Cc2ccc(-c4ccccc4)cc2)[C@H]3O)CCCC1`, the compound was called inactive.
As for `Clc1cccc(Cl)c1`, the compound was classed as inactive.
Turning to `N#Cc1cccnc1`, the compound was classed as inactive.
Turning to `COc1ccccc1N`, the call was inactive.

The record behind these values is PubChem BioAssay (EPA / NIEHS).
